Source: PubChem BioAssay AID1159580 (chemical genetic matrix, 2015)
Out of some 5,500 compounds screened, about 2,000 (36%) were called active. Roughly 18% stayed inconclusive and do not appear here. No stated cut-off is given here; in the data, active means normalized growth mostly below about 0.91 (no sharp cut-off); inconclusive means no clear call, values can overlap the other calls; inactive means mostly above about 0.92. This is one part of the list.

Experiment: chemical genetic growth profiling, strain panel (AID 1159580);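 further: tested at 20 µM; growth read once vehicle control cultures reached saturation at 30 °C; 1 = growth at the plate median or of vehicle wells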
Conditions: growth OD

Measured: normalized growth

COC1=CC(=O)C=C(OC)C1=O
inactive: S. cerevisiae deletion strains, locus YKL009W, strain mrt4, stronger effect = lower value 0.956 | S. cerevisiae deletion strains, locus YKL068W, stronger effect = lower value 0.972 | S. cerevisiae deletion strains, locus YKL085W, strain MDH1 (second series), stronger effect = lower value 0.981 | S. cerevisiae deletion strains, locus YKL085W, strain MDH1, stronger effect = lower value 0.981 | S. cerevisiae deletion strains, locus YKL160W, strain elf1, stronger effect = lower value 0.971 | S. cerevisiae deletion strains, locus YKL190W, strain CNB1, stronger effect = lower value 0.989 | S. cerevisiae deletion strains, locus YKR001C, strain vps1, stronger effect = lower value 0.995 | S. cerevisiae deletion strains, locus YKR026C, strain gcn3, stronger effect = lower value 0.995 | S. cerevisiae deletion strains, locus YKR091W, strain srl3, stronger effect = lower value 1 | S. cerevisiae deletion strains, locus YLL001W, strain dnm1, stronger effect = lower value 0.996 | S. cerevisiae deletion strains, locus YLL026W, stronger effect = lower value 0.991 | S. cerevisiae deletion strains, locus YLL041C, strain sdh2, stronger effect = lower value 1.01 | S. cerevisiae deletion strains, locus YLR027C, strain aat2, stronger effect = lower value 0.997 | S. cerevisiae deletion strains, locus YLR039C, strain RIC1, stronger effect = lower value 0.981 | S. cerevisiae deletion strains, locus YLR058C, strain SHM2, stronger effect = lower value 0.988 | S. cerevisiae deletion strains, locus YLR102C, strain apc9, stronger effect = lower value 0.982 | S. cerevisiae deletion strains, locus YLR113W, strain HOG1, stronger effect = lower value 0.998 | S. cerevisiae deletion strains, locus YLR221C, strain rsa3, stronger effect = lower value 1 | S. cerevisiae deletion strains, locus YLR258W, strain gsy2, stronger effect = lower value 0.997 | S. cerevisiae deletion strains, locus YLR262C, strain YPT6 (second series), stronger effect = lower value 0.946 | S. cerevisiae deletion strains, locus YLR262C, strain YPT6, stronger effect = lower value 0.967 | S. cerevisiae deletion strains, locus YLR268W, strain sec22, stronger effect = lower value 0.989 | S. cerevisiae deletion strains, locus YLR320W, strain mms22, stronger effect = lower value 0.955 | S. cerevisiae deletion strains, locus YLR330W, strain CHS5, stronger effect = lower value 0.997 | S. cerevisiae deletion strains, locus YLR342W, strain FKS1 (second series), stronger effect = lower value 1.02 | S. cerevisiae deletion strains, locus YLR342W, strain FKS1, stronger effect = lower value 0.976 | S. cerevisiae deletion strains, locus YLR357W, strain rsc2, stronger effect = lower value 0.99 | S. cerevisiae deletion strains, locus YLR370C, strain arc18, stronger effect = lower value 1.01 | S. cerevisiae deletion strains, locus YLR371W, strain rom2, stronger effect = lower value 0.989 | S. cerevisiae deletion strains, locus YLR384C, strain iki3, stronger effect = lower value 0.986 | S. cerevisiae deletion strains, locus YLR418C, strain cdc73, stronger effect = lower value 0.999 | S. cerevisiae deletion strains, locus YML016C, strain PPZ1, stronger effect = lower value 0.994 | S. cerevisiae deletion strains, locus YML032C, strain rad52, stronger effect = lower value 0.973 | S. cerevisiae deletion strains, locus YML120C, strain ndi1, stronger effect = lower value 1.01 | S. cerevisiae deletion strains, locus YML124C, strain tub3, stronger effect = lower value 0.987 | S. cerevisiae deletion strains, locus YMR058W, strain fet3, stronger effect = lower value 1.02 | S. cerevisiae deletion strains, locus YMR078C, strain ctf18, stronger effect = lower value 0.999 | S. cerevisiae deletion strains, locus YMR125W, strain sto1, stronger effect = lower value 1.02 | S. cerevisiae deletion strains, locus YMR129W, stronger effect = lower value 0.999 | S. cerevisiae deletion strains, locus YMR205C, strain PFK2, stronger effect = lower value 0.983 | S. cerevisiae deletion strains, locus YMR223W, strain ubp8, stronger effect = lower value 0.993 | S. cerevisiae deletion strains, locus YMR231W, strain pep5, stronger effect = lower value 1.01 | S. cerevisiae deletion strains, locus YMR307W, strain GAS1, stronger effect = lower value 1.12 | S. cerevisiae deletion strains, locus YNL067W, strain RPL9B, stronger effect = lower value 0.997 | S. cerevisiae deletion strains, locus YNL071W, strain lat1, stronger effect = lower value 0.989 | S. cerevisiae deletion strains, locus YNL183C, strain NPR1, stronger effect = lower value 0.95 | S. cerevisiae deletion strains, locus YNL209W, strain ssb2, stronger effect = lower value 0.996 | S. cerevisiae deletion strains, locus YNL233W, strain BNI4, stronger effect = lower value 1.02 | S. cerevisiae deletion strains, locus YNL248C, strain rpa49, stronger effect = lower value 1.01 | S. cerevisiae deletion strains, locus YNL250W, strain rad50, stronger effect = lower value 0.987 | S. cerevisiae deletion strains, locus YNL271C, strain bni1, stronger effect = lower value 0.99 | S. cerevisiae deletion strains, locus YNL298W, strain CLA4, stronger effect = lower value 0.999 | S. cerevisiae deletion strains, locus YNL307C, strain MCK1, stronger effect = lower value 0.992 | S. cerevisiae deletion strains, locus YNL322C, strain KRE1 (second series), stronger effect = lower value 0.996 | S. cerevisiae deletion strains, locus YNL322C, strain KRE1, stronger effect = lower value 0.993 | S. cerevisiae deletion strains, locus YNR049C, strain mso1, stronger effect = lower value 1 | S. cerevisiae deletion strains, locus YNR052C, strain pop2, stronger effect = lower value 1.01 | S. cerevisiae deletion strains, locus YOL006C, strain TOP1, stronger effect = lower value 1.17 | S. cerevisiae deletion strains, locus YOL012C, strain htz1 0.746 | S. cerevisiae deletion strains, locus YOL147C, strain pex11, stronger effect = lower value 0.988 | S. cerevisiae deletion strains, locus YOR001W, strain rrp6, stronger effect = lower value 1 | S. cerevisiae deletion strains, locus YOR061W, strain CKA2, stronger effect = lower value 0.965 | S. cerevisiae deletion strains, locus YOR069W, strain VPS5, stronger effect = lower value 0.991 | S. cerevisiae deletion strains, locus YOR070C, strain gyp1, stronger effect = lower value 0.996 | S. cerevisiae deletion strains, locus YOR080W, strain dia2, stronger effect = lower value 1.01 | S. cerevisiae deletion strains, locus YOR083W, strain WHI5, stronger effect = lower value 0.927 | S. cerevisiae deletion strains, locus YOR106W, strain vam3, stronger effect = lower value 0.97 | S. cerevisiae deletion strains, locus YOR136W, strain idh2, stronger effect = lower value 0.972 | S. cerevisiae deletion strains, locus YOR144C, strain elg1, stronger effect = lower value 0.994 | S. cerevisiae deletion strains, locus YOR184W, strain ser1, stronger effect = lower value 0.982 | S. cerevisiae deletion strains, locus YOR231W, strain MKK1, stronger effect = lower value 1.01 | S. cerevisiae deletion strains, locus YOR265W, strain rbl2, stronger effect = lower value 0.994 | S. cerevisiae deletion strains, locus YOR270C, strain vph1, stronger effect = lower value 0.94 | S. cerevisiae deletion strains, locus YOR290C, strain snf2, stronger effect = lower value 0.991 | S. cerevisiae deletion strains, locus YOR316C, strain cot1, stronger effect = lower value 0.986 | S. cerevisiae deletion strains, locus YPL051W, strain arl3, stronger effect = lower value 0.998 | S. cerevisiae deletion strains, locus YPL055C, strain LGE1, stronger effect = lower value 1.04 | S. cerevisiae deletion strains, locus YPL078C, strain atp4, stronger effect = lower value 0.962 | S. cerevisiae deletion strains, locus YPL106C, strain sse1, stronger effect = lower value 0.994 | S. cerevisiae deletion strains, locus YPL240C, strain hsp82, stronger effect = lower value 0.991 | S. cerevisiae deletion strains, locus YPL241C, strain CIN2, stronger effect = lower value 0.986 | S. cerevisiae deletion strains, locus YPL256C, strain CLN2, stronger effect = lower value 1.01 | S. cerevisiae deletion strains, locus YPR119W, strain clb2, stronger effect = lower value 0.981 | S. cerevisiae deletion strains, locus YPR141C, strain kar3, stronger effect = lower value 0.983 | S. cerevisiae deletion strains, locus YPR163C, strain tif3, stronger effect = lower value 1 | S. cerevisiae deletion strains, locus YPR167C, strain met16, stronger effect = lower value 0.976 | S. cerevisiae deletion strains, strain wtn01, stronger effect = lower value 0.981 | S. cerevisiae strains, strain wild type, stronger effect = lower value 1
